These results are taken from PubChem BioAssay AID686976 (The Scripps Research Institute Molecular Screening Center, 2013).

Hit rate of the full screen: of about 1,900 compounds, about 320 (17%) were called active. Rule as the data show it: active = inhibition above about 30%; inactive = the rest. A selection follows.

The experiment relates to CCHF virus ovarian tumor domain protease (vOTU, L protein). Kind of experiment: CCHFV vOTU protease inhibitors, confirmation, biochemical, Pep-AMC substrate, fluorescence (AID 686976). To be noted: Recombinant CCHFV vOTU, at 11.5 µM, stronger effect = higher value.
By inhibition is commonly meant the change of the read-out against control, counted positive when it falls. `CC(C)Cn1c(N)c(C(=O)NCc2cccs2)c2nc3ccccc3nc21`: the inhibition is -76.7% (inactive).
Under `CC(C)(C)c1ccc(S(=O)(=O)NCC2CCN(C(=O)C(=O)c3cc4ccccc4o3)CC2)cc1` stands -5.86% (inactive).
On to `Cc1oc2c(c1C(=O)N1CCOCC1)C(=O)c1ccccc1C2=O`, for which the inhibition was 41% (active).
Under `O=C1Nc2ccccc2-n2nnnc2C1N1CCN(c2cccc(C(F)(F)F)n2)CC1` (stereo unspecified) stands -5.01% (inactive); under `CC(C)Oc1ccc(CN2CCC2(C)C(=O)NCc2ccc(C(F)(F)F)cc2)cc1` (stereo unspecified), 8.85% (inactive).
Consider `CN1CCN(Cc2nc3cc(NC(=O)COc4ccc([N+](=O)[O-])cc4)ccc3n2C)CC1`, for which the inhibition is -12.5% (inactive).
Consider `CCN(CC)C(=O)C1=C(C)N(Cc2ccc(C(C)(C)C)cc2)C(=O)C(CC(=O)NCc2cccc3ccccc23)C1` (stereo unspecified), for which the inhibition was 3.3% (inactive).
Regarding `COC(=O)[C@@]12C[C@@H](CC(=O)NCc3cccc(C(F)(F)F)c3)C(=O)N(Cc3ccco3)C1=CCC(C)(C)C2`, the inhibition was 12.2% (inactive).
Under `COCCn1nnnc1C(c1cc2ccc(OC)cc2[nH]c1=O)N1CCc2ccccc2C1` (stereo unspecified) stands 20.7% (inactive); under `CN(C)c1ccc(N/C=C/C(=O)C(F)(F)F)cc1`, 5.61% (inactive); under `O=C(Nc1cccc(S(=O)(=O)N2CCCCC2)c1)c1ccc2c(c1)OCO2`, -5.32% (inactive).
Under `CCNC(=S)N1CCN(c2ncccn2)CC1` stands -9.28% (inactive); under `COc1ccccc1CNS(=O)(=O)c1cc2c3c(c1)CCC(=O)N3CCC2`, -12.5% (inactive).
Under `CCOC(=O)N1CCC(c2cc(=O)n(-c3ccccc3)[nH]2)CC1` stands -6.72% (inactive); under `COc1ccccc1N=Nc1c(O)[nH]c(=S)[nH]c1=O`, 30.5% (active); under `CCOC(=O)c1ccc(NC(=O)c2nc[nH]c2C(=O)N[C@@H](CCCCNC(=O)OC(C)(C)C)C(=O)OC(C)(C)C)cc1`, 12.5% (inactive).
`Oc1c(Cl)cc(Cl)c(Cl)c1Cc1c(O)c(Cl)cc(Cl)c1Cl`: the inhibition was 31.2% (active).
`Oc1ccc(/C=N/Nc2ccc(C(F)(F)F)cn2)cc1O`: the inhibition is -17.2% (inactive).
For the compound `Cc1cccc(C)c1NC(=O)CNC(=O)c1c(C)nn(-c2ccccc2)c1C`, the inhibition is -17.8% (inactive).
Under `Oc1c(C=Nc2cccc3nsnc23)ccc2ccccc12` stands 100% (active); under `NC1=CC(=O)C(=O)c2cccnc21`, 95.4% (active).
On to `CCN(CC(=O)Nc1c(F)cccc1F)C(=O)c1cnc(C)cn1`, for which the inhibition is 2.27% (inactive).
With `Oc1ccc(CNc2ccccc2O)cc1`, the inhibition is -5.66% (inactive).
On to `Oc1c(CN2CCN(c3ccc(F)cc3)CC2)cc(Cl)c2cccnc12`, for which the inhibition was -0.25% (inactive).
`COc1ccc(S(=O)(=O)/N=C2\C=C(NS(=O)(=O)c3ccccc3)C(=O)c3ccccc32)cc1`: the inhibition was 33% (active).
On to `O=C(NCCc1ccc(Cl)cc1Cl)c1cc([N+](=O)[O-])c[nH]c1=O`, for which the inhibition is -6.11% (inactive).
Under `O=C(COc1ccc(Cl)cc1)N1CCN(c2cccc(C(F)(F)F)c2)CC1` stands -7.38% (inactive); under `CCn1nnnc1SCC(=O)Nc1ccc(N(C)C)cc1`, 6.35% (inactive).
For the compound `Cc1ccnc(NS(=O)(=O)c2ccc(NC(=O)c3oc4ccccc4c3C)cc2)n1`, the inhibition is 5.34% (inactive).
The result for `O=C(O)c1ccccc1/C=N/Nc1ccc(S(=O)(=O)Nc2ccc(Cl)cc2)cc1[N+](=O)[O-]` reads 12.4% (inactive); that for `CC(=O)N(C1=C(Cl)C(=O)c2ccccc2C1=O)c1ccc(C(=O)O)cc1`, 101% (active).
Regarding `CCN(CC)P(=O)(Oc1cccc(C)c1)N(CC)CC`, the inhibition is -12.8% (inactive).
`CC1=NN(c2ccc(Cl)c(C(=O)O)c2)C(=O)/C1=C/c1ccc(-c2ccccc2[N+](=O)[O-])o1`: the inhibition is 5.11% (inactive).
Under `Cc1ccc(S(=O)(=O)N2[C@@H](c3ccc(Br)cc3)C(C(=O)O)=C[C@H]2CC2CCCC2)cc1` stands 24.4% (inactive); under `CCOc1cc(NC(=O)c2ccccc2C(=O)O)c(OCC)cc1NC(=O)c1ccccc1F`, -9.49% (inactive).
As for `CCc1ccc(OCC(=O)NCC(c2ccc(Cl)cc2)N2CCCCC2)cc1` (stereo unspecified), the inhibition was 14.2% (inactive).
Consider `Clc1ccc(C2=CSC3=Nc4cccc5cccc(c45)N23)cc1`, for which the inhibition is 94.7% (active).
Consider `COc1ccc(C(=O)/C=C/c2ccc(-c3ccccc3)cc2)cc1CSCC(=O)O`, for which the inhibition was 0.4% (inactive).
The result for `Cc1ccc(OCc2nnc(SC/C=C/c3ccccc3)n2Cc2ccco2)cc1` reads 15.3% (inactive).
Regarding `Cc1oc2c(F)c(F)c(F)c(F)c2c1S(=O)(=O)Nc1cccc(C(F)(F)F)c1`, the inhibition is 13.9% (inactive).
The result for `COc1ccc(F)cc1C(=O)C1CCCN(C(=O)CCc2ccccn2)C1` (stereo unspecified) reads -14.7% (inactive); that for `Cc1ccccc1-n1c(SCC(=O)Nc2cccc3ccccc23)nc(O)cc1=O`, -11.1% (inactive); that for `COc1ccc(C(N)c2csc(NC(=O)Nc3cccc(C(F)(F)F)c3)n2)cc1` (stereo unspecified), -16.9% (inactive).
`CCOc1ccc(C(=O)Nc2ccc(S(=O)(=O)NCC3CCCO3)cc2)cc1OCC` (stereo unspecified): the inhibition was -7.98% (inactive).
`COCCNC(=O)Nc1ccc2nc(-c3ccco3)c(-c3ccco3)nc2c1`: the inhibition is 1.78% (inactive).
As to `CC1CCCCC12NC(=O)N(CC(=O)OCC(=O)NCc1ccc(F)cc1)C2=O` (stereo unspecified), the inhibition was -0.61% (inactive).
Consider `CN(C)N1C(N)=C(C#N)C(c2ccc(Br)cc2)C2=C1CCCC2=O` (stereo unspecified), for which the inhibition was -25.8% (inactive).
Consider `O=C1Nc2ccc([N+](=O)[O-])cc2C1=Nc1cccc(CO)c1`, for which the inhibition is 58.4% (active).
In the case of `CCN(CC)C(=O)[C@@H]1C=C2c3cccc4[nH]c(Br)c(c34)C[C@H]2N(C)C1`, the inhibition is -5.37% (inactive).
With `CCOC(=O)c1ccc(Nc2cc3ccccc3c(=O)[nH]2)cc1`, the inhibition is 24.6% (inactive).
As to `Cc1nnc(NC(=O)Nc2ccc(Cl)c(Cl)c2)s1`, the inhibition is -15.1% (inactive).
Turning to `COC(=O)[C@]12C[C@H](CC(=O)NCc3ccc(C)o3)C(=O)N(CCC3=CCCCC3)C1=C[C@H](C(C)(C)C)O[C@@H]2C`, the inhibition was 9.58% (inactive).
`Cc1ccc(S(=O)(=O)/N=C2\C=C(NS(=O)(=O)c3ccc(C)cc3)C(=O)c3ccccc32)cc1`: the inhibition was 38.1% (active).
The result for `O=C1C=C(NS(=O)(=O)c2ccccc2)C(=O)c2ccccc21` reads 15.4% (inactive); that for `CN1c2ccc(C=O)c3c(C=O)ccc(c23)N(C)C1(C)C`, -100% (inactive).
For `COc1cc(NC(=O)COC(=O)c2ccc([N+](=O)[O-])s2)cc(OC)c1OC`, the inhibition is 81.3% (active).
The result for `Cc1cc(OC(C)C(=O)Nc2ccc(S(=O)(=O)Nc3onc(C)c3C)cc2)cc(C)c1Cl` (stereo unspecified) reads 12.3% (inactive); that for `CCOC(=O)c1c(C)[nH]c2c1-c1ccccc1C(=O)C2=O`, 98.7% (active).
Under `CC(=O)N1CCN(c2ccc(NCc3ccc(C(C)C)cc3)cc2)CC1` stands -11.5% (inactive).
The result for `O=C(NC1=CC(=O)c2ccccc2C1=O)c1ccccc1` reads 99.3% (active); that for `O=C(NC1CCCCC1)N1CCc2[nH]c3ccccc3c2C1`, -22.6% (inactive).
`COc1ccccc1C1C(C#N)=C(N)Oc2c1c(-c1ccccc1)nn2-c1ccccc1` (stereo unspecified): the inhibition is 1.06% (inactive).
Under `Cc1ccc(CSc2nc(-c3ccccc3)c(C#N)c(=O)[nH]2)cc1` stands 13.2% (inactive); under `Nc1ccc(N=Nc2ccccc2Cl)c(N)n1`, 8.04% (inactive); under `Cc1coc2c(O)cc3c(c12)OC1(N2CCCCC2)C(=O)NCCCC31` (stereo unspecified), 47.2% (active).
The result for `O=C(O)c1cc(S(=O)(=O)Nc2ccc3cn[nH]c3c2)ccc1Br` reads -10.8% (inactive); that for `CCCSc1nc(NCc2ccco2)c2c3c(sc2n1)COC(C)(CC)C3` (stereo unspecified), -14.8% (inactive).
As to `COc1cccc(NC(=O)C(=O)c2cn(CC(=O)N3CCOCC3)c3ccccc23)c1`, the inhibition is 0.94% (inactive).
Take `CCN(CC)CCCC(C)n1c2nc(=O)[nH]c(=O)c-2nc2cc(Cl)ccc21` (stereo unspecified): the inhibition is 98.9% (active).
Turning to `COc1ccc2c(c1)C(C)=CC(C)(C)N2C(=O)Nc1ccccc1`, the inhibition was -94.5% (inactive).
`Cn1c(=NC(=O)c2cnccn2)sc2ccccc21`: the inhibition was 5.19% (inactive).
Take `O=C(OCC(=O)c1cccs1)c1ccc([N+](=O)[O-])o1`: the inhibition was -0.43% (inactive).
`CC(C(=O)Nc1ccccc1-c1ccccc1)N1CCOCC1` (stereo unspecified): the inhibition is -10.3% (inactive).
Under `Oc1ccc(N=Cc2c(O)ccc3ccccc23)cc1` stands 4.75% (inactive); under `Oc1ccc(N=Cc2sc3ccccc3c2Cl)cc1`, -0.82% (inactive).
On to `CCN(C[C@H]1N[C@@](CC)(C(=O)OC)[C@H]2C(=O)N(Cc3ccccc3)C(=O)[C@@H]12)S(=O)(=O)c1ccc(C(F)(F)F)cc1`, for which the inhibition is 7.2% (inactive).
Under `C=CCC[C@@H](CCCCC)OC(=O)/C=C/[C@@H](O)[C@H](O)C[C@H](O)CC=C` stands -0.24% (inactive); under `CCCCCC(=O)N1C[C@H](O)[C@@H](n2cc(COC(=O)c3ccccc3)nn2)C[C@@H]1c1ccc(C)cc1`, 7.84% (inactive).
On to `O=S(=O)(Nc1ccc(O)c2ccccc12)c1ccc(OC(F)(F)F)cc1`, for which the inhibition is 10.3% (inactive).
Under `CCc1ccc2c(c1)NC(=O)C2(C)Cc1ccc(OC(F)(F)F)cc1` (stereo unspecified) stands 3.85% (inactive); under `Cc1cc(C(=O)N/N=C/c2ccc(O)c([N+](=O)[O-])c2)c(C)n1-c1ccc(F)cc1`, 8.57% (inactive).
Take `COc1ccc(C(=O)COC(=O)c2ccc([N+](=O)[O-])s2)cc1OC`: the inhibition was 12.4% (inactive).
As for `Cc1nnc(SC(C)C(=O)Nc2ccc(S(=O)(=O)NC3CCCCC3)cc2)s1` (stereo unspecified), the inhibition was -7.87% (inactive).
Take `CCCS(=O)(=O)NC(=O)C1(C)CCN(C(=O)c2sccc2C)C1` (stereo unspecified): the inhibition was -18.9% (inactive).
With `COc1ccc2c(c1)c(=Cc1ccc(N(C)C)cc1)c1cc(-c3ccccc3)[n+](C)n12`, the inhibition was -15.8% (inactive).
In the case of `O=C1NC(c2ccc(-c3ccccc3[N+](=O)[O-])o2)C(C(=O)c2ccc(Cl)cc2)C(O)(C(F)(F)F)N1` (stereo unspecified), the inhibition was 34.9% (active).
In the case of `O=C(NCc1ccc(F)cc1)c1cc(C2CCCCN2C(=O)C2CCCCC2)on1` (stereo unspecified), the inhibition was -10.2% (inactive).
As to `Cc1cc(C)c2c(=O)[nH]c(SCC(=O)Nc3ccc(Br)cc3)nc2n1`, the inhibition was -13.3% (inactive).
As for `COc1ccc(NC(=O)C[C@H]2C(=O)N(CCc3ccccc3)C[C@@H]2C)cc1`, the inhibition is -25.5% (inactive).
On to `Cc1cc(C)cc(NC(=S)NCCc2c[nH]c3ccccc23)c1`, for which the inhibition was -3.11% (inactive).
`COc1cc2c(cc1OC)C(Cc1cc(OC)c(OC)cc1[N+](=O)[O-])=NCC2`: the inhibition was -18.3% (inactive).
